Drawing on PubChem BioAssay (NCI), this text covers growth for 31 molecules.

This is part of a sample that, as a whole, favours compounds with a hit. Of some 83,000 tested, about 20% had one in any assay.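 Method: cells in 96-well plates; compound added at one concentration; 48 h incubation; percent growth measured; values under 10 scored active.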 Unmarked numbers belong to inactive results. Active and inactive are the calls of the source.

In the experiment the test system is MDA-MB-468 breast. In words: NCI-60 one-dose screen, 48 h (100 = growth as untreated, 0 = no growth, -100 = all killed). The conditions noted are these: 10 µM unless noted.
`COc1ccc(-c2cc(=O)[nH]c3c(OC)c4ccccc4c(OC)c23)cc1`: the growth is -0.192% (active). On to `Cc1ccc(NC(=O)CCl)cc1Cl`, for which the growth was 108%.

As for `Cc1ccc(NSc2ccccc2[N+](=O)[O-])cc1`, the growth is 17.6%. Take `CCN(CC)CCOc1ccc(C(=C(C)Cc2ccc(OC)cc2)c2ccc(OCCN(CC)CC)cc2)cc1`: the growth was -25.4% (active).

Take `Cn1cc(C2=C(c3cccc4ccccc34)C(=O)NC2=O)c2cc(Br)ccc21`: the growth was 87.2%.

As for `COc1ccc(/C=C/C(=O)/C=C/c2cc3ccc(Cl)cc3[nH]c2=O)cc1`, the growth is 87.2%. As to `Cc1ccc(S(=O)(=O)C2=C3C(=C(c4ccccc4)c4ccccc43)CN(S(=O)(=O)c3ccc(C)cc3)C2)cc1`, the growth was 51%. As to `O=S(=O)(NCCNc1nccc(-c2c(-c3cccc(F)c3)nc3occn23)n1)c1ccc(Br)cc1`, the growth is 67.7%.

With `C#CCO[C@H]1CC[C@H](OCC#C)[C@@H]2[C@H]1[C@H]1C[C@@H]3[C@@]4(C)CCC[C@@](C)(C(=O)OC)[C@@H]4CC[C@@]23C=C1C(C)C`, the growth was 91.3%. The same measure for `O=C1NC(=S)S/C1=C\c1cccc([N+](=O)[O-])c1`: 106%; for `COc1ccc(C2NC(=O)Nc3ccccc32)c(OC)c1` (stereo unspecified): 103%; for `O=C(Nc1cccc(-n2ccc3c(NC(=O)c4ccccc4)nccc32)c1)c1ccc(Cl)c(Cl)c1`: -94.1% (active). On to `COc1cc2c(cc1OC)C(Sc1ccc(SC)cc1)c1c(nc(N)c(C#N)c1N)O2` (stereo unspecified), for which the growth is -47.1% (active). As for `NC(=N\N=C/c1cccc([N+](=O)[O-])c1)/C(N)=N\N=C/c1cccc([N+](=O)[O-])c1`, the growth is 64.9%. Turning to `COc1ccc(-c2ccc3cc(C(=O)Nc4ccc(O)c(C(=O)/C=C/c5cc(OC)c(OC)c(OC)c5)c4)ccc3c2)cc1`, the growth is 82.2%.

Take `O=C(O)c1cccc2c1Cc1cc([N+](=O)[O-])ccc1-2`: the growth was 113%. For `C=C(C)[C@@H]1CC[C@]2(C(=O)N3CCN(C)CC3)CC[C@]3(C)[C@H](CC[C@@H]4[C@@]5(C)CC(=C/c6ccncc6)/C(=N/O)C(C)(C)[C@@H]5CC[C@]43C)[C@@H]12`, the growth was 62.2%. Regarding `CC(=O)Nc1cc(F)cc(-c2ccc3[nH]cc(-c4ccccc4)c3n2)c1`, the growth was -21.9% (active). In the case of `C=C(C)[C@@H]1CC[C@]2(C(=O)N3CCN(C)CC3)CC[C@]3(C)[C@H](CC[C@@H]4[C@@](C)(CCC(=O)O)[C@H](C(=C)C)CC[C@]43C)[C@@H]12`, the growth was 90.1%. The same measure for `CSc1nc2c(c(=O)[nH]1)C(c1ccc(Cl)cc1)C1=C(N2)/C(=C/c2ccc(Cl)cc2)CNC1` (stereo unspecified): 48.4%.

Take `CC(=O)C1CCC2C3CC=C4CC(SC(=N)N)CCC4(C)C3CCC12C` (stereo unspecified): the growth was -36.8% (active). In the case of `Cc1ccc(C2(C)NC(=O)N(CC(=O)Nc3cccc(C)c3)C2=O)cc1` (stereo unspecified), the growth was 89%. As to `COc1cccc2c1C(=O)c1c(O)c3c(c(O)c1C2=O)C[C@@](O)(C(C)=O)C[C@@H]3O[C@H]1C[C@H](N)[C@H](O)[C@H](C)O1`, the growth was -72.5% (active).

For the molecule `COc1cc(C)cc2oc3oc(=O)c(C(=O)c4cc5cc(Br)ccc5o4)cc3c(=O)c12`, the growth is 107%. With `O=C1c2cccc(NCCN=Cc3cc(O)ccc3O)c2C(=O)c2c(NCCN=Cc3cc(O)ccc3O)cccc21` the figure was -85.8% (active).

For the molecule `COc1ccc(-c2nc(SCCC(C)C)nc(N/N=C\c3cccc(Cl)c3)c2C#N)cc1`, the growth was 95.9%. With `COc1cc(/C=C/C(=O)/C=C(/C=C/c2ccc(OC(C)=O)c(OC)c2)OB(F)F)ccc1OC(C)=O` the figure was 48.8%. On to `COc1ccc(-n2ncn(CCCCCCn3cnn(-c4ccc(OC)cc4)c3=O)c2=O)cc1`, for which the growth was 84.8%. Take `CO[C@H](C(=O)[C@@H](O)[C@@H](C)O)[C@@H]1Cc2cc3cc(O[C@H]4C[C@@H](O[C@H]5C[C@@H](O)[C@H](O)C(C)O5)[C@H](O)C(C)(O)O4)cc(O)c3c(O)c2C(=O)[C@H]1O[C@H]1C[C@@H](O[C@H]2C[C@@H](O[C@H]3C[C@@H](OC)[C@H](O)C(C)O3)[C@@H](O)C(C)O2)[C@H](O)C(C)O1` (stereo partly specified): the growth is 14%. For `CN1C(=O)N(C)C2C1NN=c1s/c(=C\C=C\c3ccccc3)c(=O)n12` (stereo unspecified), the growth was 13.9%. For the molecule `COc1cc([N+](=O)[O-])c2ncccc2c1O`, the growth was 95.1%.
